Test results from PubChem BioAssay AID1220 (Sanford-Burnham Center for Chemical Genomics, 2008).
Hit rate of the full screen: of about 190,000 compounds, about 1,300 (0.68%) were called active. For the sample, actives were picked, then their nearest neighbours and some compounds at random. Values without a mark were called inactive. Cut-off read from the data, not from the text of the source: active = inhibition above about 50%; inactive = the rest.

The compounds below were run against Mannose-6-phosphate isomerase (Homo sapiens) (UniProt P34949) (assay: human PMI inhibitors, high substrate, primary screen, biochemical, fluorescence intensity, high mannose 6-phosphate (AID 1220)). Conditions: recombinant PMI enzyme, coupled fluorescence intensity; at 20 µM; active compounds read high.
Sequence of Mannose-6-phosphate isomerase (Homo sapiens) (P34949 whole entry, looked up): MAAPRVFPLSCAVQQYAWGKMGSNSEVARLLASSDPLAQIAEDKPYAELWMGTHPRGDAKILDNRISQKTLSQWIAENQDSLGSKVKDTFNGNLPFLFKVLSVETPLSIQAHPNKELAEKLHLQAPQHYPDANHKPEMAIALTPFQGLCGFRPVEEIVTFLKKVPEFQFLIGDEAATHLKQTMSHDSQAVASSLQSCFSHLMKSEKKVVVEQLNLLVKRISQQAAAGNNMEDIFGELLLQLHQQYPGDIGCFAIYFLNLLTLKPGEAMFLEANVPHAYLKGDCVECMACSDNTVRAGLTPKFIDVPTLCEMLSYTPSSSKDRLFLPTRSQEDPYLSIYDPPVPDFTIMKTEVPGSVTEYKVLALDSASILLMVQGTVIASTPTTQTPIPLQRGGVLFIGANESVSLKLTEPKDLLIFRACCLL

Structure (SMILES)	inhibition
CCC(C)NS(=O)(=O)c1ccc(F)c(C(=O)Nc2c(F)cc(F)cc2Br)c1 (stereo not given)	-19.4%
CN(c1ccc(O)cc1)c1nc(-c2ccccc2)cs1	25.1%
CN(C)/N=C/c1cc([N+](=O)[O-])ccc1O	9.8%
Cc1ccc2nc(N3CCN(c4ccccc4)CC3)c(C=O)c(=O)n2c1	50.4% (active)
O=C(Nc1ccc2c(c1)CCC2)c1ccccc1F	-3.5%
Oc1ccc(NCc2cccc(OCc3ccc(F)cc3)c2)cc1	51.3% (active)
Cc1ccc(C)c(CN2CCNC2=O)c1	-0.9%
CCOc1ccc(NC(=S)N(CCN2CCOCC2)Cc2cc3cc4c(cc3[nH]c2=O)OCCO4)cc1	24.8%
CCCCCCn1c(N)c(C#N)c2ccc([N+](=O)[O-])cc2c1=O	63.1% (active)
Nc1ccc(CCS(N)(=O)=O)cc1	-2.1%
Oc1c(C(c2ccc(Cl)cc2)N2CCCC2)cc(Cl)c2cccnc12 (stereo not given)	44.8%
COc1ccc(/C=C2\CC/C(=C\c3ccc(OC)cc3OC)C2=O)c(OC)c1	13.5%
O=C(Cc1c(Cl)cccc1Cl)OCC(=O)N1CCc2ccccc2C1	-1%
CCOc1cc(NC(=S)NC)c(OCC)cc1NC(=O)c1ccco1	49.7%
O=C(O)C1CC(O)CN1c1nc(Cl)ccc1[N+](=O)[O-] (stereo not given)	64.1% (active)
Cc1ccc(C)c(NC(=O)CSc2n[nH]c(-c3ccncc3)n2)c1	4.4%
CCC12CN3CC(CC)(CN(C1)C3c1ccccc1Cl)C2O (stereo not given)	6.4%
CCOC(=O)Cc1nnc(-c2ccccc2)o1	40.2%
CCOc1ccc2noc3c2c1C(=O)c1ccccc1-3	19%
O=C(NCCC1=CCCCC1)C(=O)NCC(c1ccco1)N1CCN(c2ccc(F)cc2)CC1 (stereo not given)	2.7%

Structure (SMILES)	inhibition
CCn1ncc(NC(=S)NCCc2ccccc2)c1C(N)=O	5.4%
COc1ccc(/C=N\n2nnc3ccccc32)cc1	-4.2%
COCCNC(=O)c1ccc2c(c1)NC(=O)CS2	53.7% (active)
O=S(=O)(NCc1ccccc1)c1cccc(S(=O)(=O)N2CCOCC2)c1	4.1%
CCOc1ccccc1N1CC(C(=O)Nc2ccc3c(c2)OCCO3)CC1=O (stereo not given)	1.4%
COCCn1c(N)c(C(=O)NCC2CCCO2)c2nc3ccccc3nc21 (stereo not given)	71.5% (active)
O=c1[nH]c2ccccc2c2ccccc12	3.6%
Cn1c(=O)n(Cc2ccc(Cl)cc2)c(=O)c2c1nc1n2CCN1Cc1ccco1	7.4%
O=S(=O)(Nc1ccccc1O)c1cccc2cccnc12	11.7%
Cc1ccc(C)c(S(=O)(=O)N2CCN(Cc3ccc(O)c4ncccc34)CC2)c1	19.7%
Cc1ccc(C(=O)Oc2ccccc2N2C(=O)C3C4CCC(C4)C3C2=O)cc1 (stereo not given)	0.7%
CN(C)N1C(N)=C(C#N)C(c2ccsc2)C2=C1CC(C)(C)CC2=O (stereo not given)	18.1%
O=C(NCc1ccco1)c1cc2nc(C3CC3)cc(C(F)(F)F)n2n1	8.5%
CC/C(=N/OC(=O)c1cccc(C)c1)C(=O)c1cccs1	-0.6%
Oc1c(Br)cc(Br)cc1C=Nc1ccc2c(c1)OCO2	48.6%
O=C(c1cccc(Br)c1)N1CCN(S(=O)(=O)N2CCOCC2)CC1	-0.4%
COc1ccc(CN=CC2=C(O)CNC2=O)cc1OC	-8.2%
Cc1ccc(NS(=O)(=O)c2ccc(Br)cc2)nc1	0.3%
CC(=O)c1cnc(Nc2ccc(C)cc2)s1	1.9%
COC(=O)c1c(NC(=O)c2ccco2)sc(C(=O)N(C)C)c1C	1.2%

Structure (SMILES)	inhibition
Cc1ccc(NS(=O)(=O)c2cc([N+](=O)[O-])ccc2NNC(=S)Nc2cc(C)ccc2C)c(C)c1	9.1%
O=C(CCCN1C(=O)c2cccc3cccc(c23)C1=O)N1CCN(c2ncccn2)CC1	10.1%
ONc1cccnc1-n1nc(C(F)(F)F)cc1C(F)(F)F	67.9% (active)
COc1ccccc1C(=O)Nc1cc2cc(Cl)ccc2oc1=O	-8%
O=C(Oc1cccc2cccnc12)c1ccc(N2C(=O)C3C4CCC(C4)C3C2=O)cc1 (stereo not given)	50.5% (active)
Cc1c(/C=N\NC(=O)c2ccc(F)cc2)cnn1C	9.7%
CCOc1cc(N2CCOCC2)c(OCC)cc1NS(=O)(=O)c1ccc(Cl)s1	54.3% (active)
CCOC(=O)N1CCC(NC(=O)c2ccc3c(c2)N(Cc2ccc(C)cc2)CCS3)CC1	24.9%
CCOC(=O)C1=C(N)N2C(=O)C(C)SC2=C(C(=O)OC)C1c1cccc(OC)c1 (stereo not given)	2.8%
Cc1cc(Nc2c(C#N)c(N)nn2C)ccc1F	0.7%
CCCCN1C(=O)/C(=C(/C#N)C(N)=O)c2ccccc21	36.9%
O=C1CCCC/C1=C\Nc1ccc(O)cc1	25%
Cc1ccc2cc(CCNC(=O)c3ccc(C)c([N+](=O)[O-])c3)c(=O)[nH]c2c1	-17%
CC1=CC(C)(C)Nc2ccc(OC(=O)CN3C(=O)CCC3=O)cc21	12.7%
C=CCc1cccc2cc(C(=O)NCc3cccnc3)c(=O)oc12	3.6%
COC(=O)[C@@H](N)Cc1ccc(O)cc1	6.4%
O=C(CN1CCCCCC1)Nc1ccc(F)c(F)c1	-9.6%
C=CCn1c(SCC(N)=O)nnc1-c1cccc(Br)c1	1%
Cc1ccccc1CSc1nc2c(c(=O)[nH]1)CCC2	6.8%
O=C(CSCc1ccccc1)N1CCN(Cc2ccc3c(c2)OCO3)CC1	9.8%
